Measured values as given in PubChem BioAssay (Tox21).
Several values for one entry are separate records, joined by “and”; a condition that tells them apart may be missing. Equal values may be shown once. Results filed as inconclusive are left out. Where a structure was tested more than once in an assay, its records may differ in their call. Activity calls are given as the source filed them. Unless noted, calls come from the whole dose curve.

What was measured:
[1] = qHTS assay to identify small molecule antagonists of the estrogen receptor beta (ER-beta) signaling pathway - cell viability counter screen (AID 1259382; active = well fitted curve in the direction sought with a large enough effect in the repeat runs; an effect the other way counts as inactive or inconclusive; note: nearly all actives have a fitted effect of over 55% in size; note: potency is the fitted concentration of half-maximal effect)
Procedure, shortened: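 Cytotoxicity counter screen multiplexed with the beta-lactamase antagonist assay: GripTite HEK293T ER-beta-bla cells were treated 16 hr with test chemicals in the presence of 1nM 17-beta-estradiol, and viability was measured by CellTiter-Glo.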

[2] = target: Estrogen receptor (Homo sapiens) (UniProt P03372); test: qHTS assay to identify small molecule agonists of the estrogen receptor alpha (ER-alpha) signaling pathway in the presence of an antagonist (AID 1259383); note: top concentration of the series differs between compounds; nearly all actives have a fitted effect of over 15% in size
Procedure, shortened: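 Agonist-mode confirmation in the presence of the ER antagonist ICI-182,780 at 10.0nM final. Breast-derived VM7Luc4E2 reporter cells were exposed to compounds for 22hr, and ERE-driven luciferase was quantified by luminescence.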

[3] = qHTS assay to identify small molecule agonists or antagonists of the thyroid stimulating hormone receptor (TSHR) signaling pathway - wild type cell line counter screen (AID 1259384)
Procedure, shortened: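 Counter screen in untransfected Hek293: compounds (15-point titration, triplicate) plus phosphodiesterase inhibitor Ro20-1724 added after 18 h plating; 30 min RT. Intracellular cAMP via competitive d2/cryptate immunoassay, 1 h incubation.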

[4] = target: Thyrotropin receptor (Homo sapiens) (UniProt P16473); test: qHTS assay to identify small molecule antagonists of the thyroid stimulating hormone receptor (TSHR) signaling pathway (AID 1259385); note: nearly all actives have a fitted effect of over 20% in size
Procedure, shortened: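 Antagonist mode: compound-treated TSHR-expressing HEK293 cells were stimulated with 1.5 ng/mL TSH (final) in presence of Ro20-1724 for 30 min at RT. HTRF cAMP detection after 1 h; each compound tested at 15 concentrations, triplicate.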

[5] = qHTS assay to identify small molecule agonists of the estrogen receptor alpha (ER-alpha) signaling pathway in the presence of an antagonist - cell viability counter screen (AID 1259386; active = well fitted curve in the direction sought with a large enough effect in the repeat runs; an effect the other way counts as inactive or inconclusive;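 note: series mostly up to about 92 µM; cells exposed to compounds for 22 h at 37 °C before the viability read; nearly all actives have a fitted effect of over 30% in size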)
Procedure, shortened: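 Cytotoxicity was measured in parallel with the ERE-luciferase agonist screen, in the same wells. The cells were VM7Luc4E2, which endogenously express ER-alpha, and treatment was with compounds plus 10.0nM ICI-182,780 for 22hr.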

[6] = target: Progesterone receptor (Homo sapiens) (UniProt P06401); test: qHTS assay to identify small molecule agonists of the progesterone receptor (PR) signaling pathway (AID 1346784); note: nearly all actives have a fitted effect of over 30% in size; note: potency is the fitted concentration of half-maximal effect
Procedure, shortened: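 Fluorescence from LiveBLAzer B/G FRET substrate cleavage (2 hr, RT) reported PR activation in PR-UAS-bla HEK 293T cells treated 16 hr at 37C/5% CO2 with compounds; medium contained 2% charcoal-stripped FBS.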

[7] = target: Progesterone receptor (Homo sapiens) (UniProt P06401); test: qHTS assay to identify small molecule antagonists of the progesterone receptor (PR) signaling pathway (AID 1346795; active = well fitted inhibition curve with a large enough effect in the signal ratio in the repeat runs, not every such curve was filed as active; the % refers to the signal ratio; note: potency is the fitted concentration of half-maximal effect)
Procedure, shortened: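 Fluorescence intensity measured 2 hr after adding beta-lactamase FRET substrate to PR-UAS-bla HEK293T cells that had been co-treated 16 hr with compound and 1 nM R5020 (final concentration) in 2% charcoal-stripped FBS.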

[8] = qHTS assay to identify small molecule antagonists of the progesterone receptor (PR) signaling pathway - cell viability counter screen (AID 1346798; active = well fitted curve in the direction sought with a large enough effect in the repeat runs; an effect the other way counts as inactive or inconclusive; note: series mostly up to about 92 µM; nearly all actives have a fitted effect of over 50% in size)
Procedure, shortened: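 CellTiter-Glo luminescence; PR-UAS-bla HEK293T, 3,000 cells/well; compound + R5020, 16 hr, 37C/5% CO2; 30 min RT before read.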

[9] = qHTS assay to identify small molecule agonists of the progesterone receptor (PR) signaling pathway - cell viability counter screen (AID 1346799); note: nearly all actives have a fitted effect of over 45% in size; note: potency is the fitted concentration of half-maximal effect
Procedure, shortened: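 In parallel with the beta-lactamase readout, cytotoxicity toward PR-UAS-bla HEK293T cells was measured by CellTiter-Glo luminescence following 16 hr compound incubation in 2% charcoal-stripped FBS medium.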

[10] = qHTS assay to identify small molecule antagonists of the TGF-beta/Smad signaling pathway - cell viability counter screen (AID 1346824; active = well fitted curve in the direction sought with a large enough effect in the repeat runs; an effect the other way counts as inactive or inconclusive; note: nearly all actives have a fitted effect of over 50% in size)
Procedure, shortened: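 Cytotoxicity counter-screen run in the same wells as the beta-lactamase Smad reporter read: CellTiter-Glo luminescence after 30 min at room temperature. HEK 293T SBE-bla cells had 5 hr compound exposure at 37 C with TGF-beta1 (0.25 ng/mL stock).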

Measured: Potency

Thyrotropin receptor (Homo sapiens), sequence (P16473 whole entry, looked up): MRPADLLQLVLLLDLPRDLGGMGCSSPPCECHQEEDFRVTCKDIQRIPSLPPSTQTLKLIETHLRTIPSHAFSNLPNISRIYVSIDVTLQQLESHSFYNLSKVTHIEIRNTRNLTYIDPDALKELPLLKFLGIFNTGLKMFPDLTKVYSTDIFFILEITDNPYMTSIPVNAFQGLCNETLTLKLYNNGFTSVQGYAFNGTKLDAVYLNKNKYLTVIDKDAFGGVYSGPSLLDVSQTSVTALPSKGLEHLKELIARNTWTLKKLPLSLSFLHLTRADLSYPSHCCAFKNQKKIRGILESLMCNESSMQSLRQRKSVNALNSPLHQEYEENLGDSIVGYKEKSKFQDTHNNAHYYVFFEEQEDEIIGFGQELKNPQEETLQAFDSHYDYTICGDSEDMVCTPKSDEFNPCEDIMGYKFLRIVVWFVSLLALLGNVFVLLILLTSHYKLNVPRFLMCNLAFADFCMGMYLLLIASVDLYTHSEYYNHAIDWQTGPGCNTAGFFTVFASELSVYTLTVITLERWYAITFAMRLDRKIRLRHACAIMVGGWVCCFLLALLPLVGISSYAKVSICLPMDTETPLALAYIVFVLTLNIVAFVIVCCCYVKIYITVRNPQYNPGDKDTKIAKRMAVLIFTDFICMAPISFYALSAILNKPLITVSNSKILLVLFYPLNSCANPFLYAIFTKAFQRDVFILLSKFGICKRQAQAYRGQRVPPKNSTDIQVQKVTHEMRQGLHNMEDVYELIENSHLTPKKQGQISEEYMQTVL
Progesterone receptor (Homo sapiens), sequence (P06401 whole entry, looked up): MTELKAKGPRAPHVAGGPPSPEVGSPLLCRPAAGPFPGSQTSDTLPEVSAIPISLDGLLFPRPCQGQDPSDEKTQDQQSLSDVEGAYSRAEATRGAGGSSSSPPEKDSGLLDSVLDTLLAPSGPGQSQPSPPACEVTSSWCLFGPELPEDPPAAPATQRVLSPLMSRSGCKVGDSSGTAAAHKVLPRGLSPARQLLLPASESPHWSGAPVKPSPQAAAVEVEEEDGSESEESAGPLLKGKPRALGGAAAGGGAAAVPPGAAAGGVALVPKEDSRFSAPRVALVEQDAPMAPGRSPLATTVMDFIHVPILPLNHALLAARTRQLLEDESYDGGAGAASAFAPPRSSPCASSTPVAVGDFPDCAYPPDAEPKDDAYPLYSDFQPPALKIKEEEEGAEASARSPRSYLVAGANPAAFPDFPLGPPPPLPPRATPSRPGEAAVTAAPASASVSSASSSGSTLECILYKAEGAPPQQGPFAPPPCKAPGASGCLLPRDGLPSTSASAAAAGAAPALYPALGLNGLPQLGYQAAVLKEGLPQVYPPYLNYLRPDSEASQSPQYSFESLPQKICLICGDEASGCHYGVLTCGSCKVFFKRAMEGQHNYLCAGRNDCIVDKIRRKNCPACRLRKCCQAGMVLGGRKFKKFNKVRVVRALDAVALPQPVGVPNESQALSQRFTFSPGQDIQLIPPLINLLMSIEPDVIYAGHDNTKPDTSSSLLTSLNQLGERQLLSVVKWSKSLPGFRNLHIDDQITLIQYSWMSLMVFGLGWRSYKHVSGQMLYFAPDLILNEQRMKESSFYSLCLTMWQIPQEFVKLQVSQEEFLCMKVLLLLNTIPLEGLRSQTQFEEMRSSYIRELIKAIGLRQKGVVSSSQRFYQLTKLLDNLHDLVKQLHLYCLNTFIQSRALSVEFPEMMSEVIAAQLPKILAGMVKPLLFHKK
Estrogen receptor (Homo sapiens), sequence (P03372 whole entry, looked up): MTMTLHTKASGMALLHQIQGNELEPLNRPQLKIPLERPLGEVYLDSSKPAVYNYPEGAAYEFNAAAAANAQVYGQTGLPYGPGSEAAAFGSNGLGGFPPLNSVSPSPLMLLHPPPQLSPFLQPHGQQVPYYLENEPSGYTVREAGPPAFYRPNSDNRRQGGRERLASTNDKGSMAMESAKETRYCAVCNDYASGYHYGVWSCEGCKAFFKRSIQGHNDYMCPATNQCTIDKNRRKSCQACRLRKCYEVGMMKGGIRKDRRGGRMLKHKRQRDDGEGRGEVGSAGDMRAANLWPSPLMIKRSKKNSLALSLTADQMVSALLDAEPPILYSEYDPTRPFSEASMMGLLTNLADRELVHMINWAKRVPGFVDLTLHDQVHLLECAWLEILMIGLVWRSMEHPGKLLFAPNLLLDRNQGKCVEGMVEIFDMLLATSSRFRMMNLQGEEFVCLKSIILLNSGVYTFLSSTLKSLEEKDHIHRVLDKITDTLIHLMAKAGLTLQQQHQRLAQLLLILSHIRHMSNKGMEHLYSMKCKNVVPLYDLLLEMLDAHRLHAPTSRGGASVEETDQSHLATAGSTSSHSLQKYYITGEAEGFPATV

CCOC(=O)NNc1nncc2ccccc12
inactive: all assays above

Cc1ccc2oc(=O)ccc2c1
inactive: all assays above

CCCCC(CC)COC(=O)CCCCC(=O)OCC(CC)CCCC (stereo not drawn)
inactive: all assays above

COc1ccc(NC(C)=O)cc1N
inactive: all assays above

O=C(O)CC(C(=O)O)C(CC(=O)O)C(=O)O (stereo not drawn)
inactive: all assays above

CCCCCCCCCCCCCCO
inactive: all assays above

C=CCOC(=O)c1ccccc1C(=O)OCC=C
inactive: all assays above

O=C(O)CCCCCCCCCCC(=O)O
inactive: all assays above

CC1=CCC2CC1C2(C)C (stereo not drawn)
not listed: [6]
inactive: all other assays above

CC(=O)CC(=O)Nc1ccccc1C
inactive: all assays above

O=S(=O)(O)c1ccc2ccccc2c1
inactive: all assays above

O=C(OCCOCCOC(=O)c1ccccc1)c1ccccc1
not listed: [6]
inactive: all other assays above

O=S1(=O)CC=CC1
inactive: all assays above

Cc1cnc(C(=O)NCCc2ccc(S(=O)(=O)NC(=O)NC3CCCCC3)cc2)cn1
inactive: all assays above

CC(=O)Nc1cccc(O)c1
24.2 µM (active) and inactive: [6]
inactive: all other assays above

O=C=NCCCCCCN=C=O
not listed: [6]
inactive: all other assays above

CC(C)c1ccc(S(=O)(=O)O)cc1
not listed: [6]
inactive: all other assays above

COc1ccc(Nc2ccccc2)c(C)c1
not listed: [6]
inactive: all other assays above

CC1=C(C)S(=O)(=O)CCS1(=O)=O
not listed: [3] | [4] | [8]
inactive: all other assays above

C=C(C)C(=O)O[C@H]1C[C@@H]2CC[C@@]1(C)C2(C)C
7.65 µM (active) and inactive: [1]
2.71 µM (active) and inactive: [7]
8.58 µM (active) and inactive: [9]
not listed: [6] | [8]
inactive: all other assays above

O=P(OC(CCl)CCl)(OC(CCl)CCl)OC(CCl)CCl
active: [7] 6.82 µM and 7.7 µM
not listed: [6] | [9]
inactive: all other assays above

ON=C1CCCCC1
not listed: [2]
inactive: all other assays above

OCc1cccnc1
not listed: [3] | [4]
inactive: all other assays above

CCC(O)OCCCOC (stereo not drawn)
not listed: [2]
inactive: all other assays above

O=C(Oc1ccccc1)c1ccccc1
not listed: [2]
inactive: all other assays above
